Results filed as inconclusive are left out. Active and inactive are the calls of the source. The call rests on the fitted dose curve; in most records, active means well fitted inhibition curve with a large enough effect; inconclusive means small, poorly fitted or top-dose-only effect; inactive means no such curve, though single readings can be large or run the other way.
Assay: InCell qHTS Assay for Inhibitors of the mTORC1 Signaling Pathway in MEF (Tsc2-/-, p53-/-) Cells: Hit Validation; further: nearly all actives have a fitted effect of over 75% in size
Details: phospho-rpS6 immunofluorescence, 24 h; activity change, negative = inhibition: at 38.3 µM (top of the series)
Text: The mammalian target of rapamycin (mTOR) is an intracellular serine/threonine kinase Aberrant regulation of mTOR signaling plays a causative role in a number of human diseases, including cancer, benign tumors such as lymphangioleiomyomatosis (LAM) and Tuberous Sclerosis Complex (TSC), and metabolic diseases such as diabetes and obesity. This project aims to identify inhibitors of ribosomal protein S6 (rpS6) phosphorylation. The phosphorylation of rpS6 is a key event downstream of mTOR activation. The assay uses a phospho-specific antibody of phospho-rpS6 to detect inhibitors of mTOR activation. Mutations in the Tsc1 and Tsc2 genes are the underlying genetic lesions responsible for TSC, causing constitutive activation of the mTORC1 pathway and leading to profound effects on cell metabolism. Aberrant metabolism in cancer has recently received significant attention as a target to develop therapeutic agents in the treatment of cancer.1 As Tsc2-/- cells have lost the ability to respond to energy and growth factor deprivation, these cells are unable to properly down regulate cellular biosynthetic processes in response to metabolic stress, and are thus extremely sensitive to glucose deprivation-induced death.2 A central goal of this project is to explore the unique cell survival and metabolic properties of cells with Tsc1 or Tsc2 by screening for compounds that selectively target the Tsc2-/- MEFs by screening both Tsc2-/- and WT MEF cell lines. We hope to better understand these aspects of TSC physiology in order to exploit them for therapeutic benefit. NIH Molecular Libraries Probe Production Centers Network [MLPCN] NIH Chemical Genomics Center [NCGC] MLPCN Grant: NS059428 Assay Submitter (PI): Blenis, John; Harvard University
For quantitative high throughput analysis of mTORC1 signaling, we developed a cell-based assay for immuno-fluorescence based detection of rpS6 phosphorylation on the Acumen Explorer that will be used a platform for the primary small molecule screen. Mouse embryonic fibroblasts (MEFs) are cultured in 1536-well plates using DMEM + 10% FBS. Twenty-four hrs after plating, test compounds (solubilized in DMSO) are delivered and incubated with the cells for 24 hrs at 37 degree Celsius. Following the incubation, media with compound is aspirated and the cells are fixed in 4% paraformaldehyde (PFA) containing PBS + 0.2% TX-100. Next, PFA is aspirated, cells are washed two times with PBS plus 0.2% TX-100 and the cells are blocked for 1 hr at room temperature (blocking buffer: LiCOR Blocking Buffer plus 0.2% TX-100). This is followed by aspiration and staining with Alexa-488 conjugated-phospho-rpS6 Ser235/236 antibody for 2 hours at room temperature (Cell Signaling Technology # 4803, 1:50 dilution in blocking buffer). Cells are washed two times with PBS plus 0.2% TX-100, and stained with 10 uM propidium iodide (PI) for 20-25 minutes for cell number measurement (1:500 dilution of Hoescht staining is also added for IN Cell imaging). The plates are scanned on the Acumen Explorer laser scanning instrument (TTP Labtech) using the 488nm laser for simultaneous excitation of the Alexa-488 and PI. The fluorescence emission from the Alexa-488 conjugated rpS6 phospho-235/236 antibody staining is selected using a […] band pass filter. Fluorescence emission from the PI stain is selected using a 575-640 nm band pass filter. The normalized phospho-S6 staining is calculated as the ratio of the integrated Alexa 488 intensity divided by the integrated PI intensity for the single concentration rapamycin control (7.5 nM) and DMSO columns. […] Inhibition of the pathway is defined based on the normalized phospho-S6 intensity in rapamycin treated cells. […]
Potency means the concentration at half of the fitted maximal effect.

SMILES	activity change, negative = inhibition [%]	Potency
Cc1ccc(C(=O)c2cn(CC(=O)NCc3ccccc3Cl)c3nc(C)ccc3c2=O)cc1	-100	–
CCN1CCN(c2ccc(NS(=O)(=O)c3c(C)nc4sccn4c3=O)cc2Cl)CC1	-100	–
O=C(COc1ccc(F)cc1)Nc1ccc(Cl)c(-c2nc3ccccc3[nH]2)c1	-100	–
COc1cc(OC)cc(C(=O)NCc2ccc3c(c2)CCN3C(=O)c2ccccc2)c1	-100	–
COc1cc(CNc2ccc3c(c2)ncn3C(C)C)cc(OC)c1OC	-100	–
Cc1cc(C)cc(OCC(=O)Nc2cccc(-c3nc4ccccc4[nH]3)c2)c1	-100	–
CC1CCN(S(=O)(=O)c2ccc3nc(Nc4cccc(C(F)(F)F)c4)ccc3c2)CC1	-100	–
O=C(NCc1ccccc1Cl)C(=O)NCC(c1cccs1)S(=O)(=O)c1cccs1 (stereo not given)	-100	–
CCOc1ccc(Nc2nc(-c3cccc(Cl)c3)c3c(n2)-c2ccccc2OC3)cc1	-100	–
CCOc1ccc(NC(=O)CSc2oc(-c3ccc(F)cc3)nc2S(=O)(=O)c2ccc(C)cc2)cc1	–	4.65 µM (active)
CCOC(=O)N1CCN(Cc2nc3cc(NC(=O)c4ccc(F)cc4)ccc3n2C(C)C)CC1	-100	–
CCC(C)Sc1oc(-c2ccco2)nc1S(=O)(=O)c1ccc(C)cc1 (stereo not given)	-100	–
Nc1nc(Nc2ccccc2F)sc1C(=O)c1ccc(Cl)cc1	-100	–
CCOC(=O)c1c(NC(=O)COc2ccc(OC)cc2)sc(C(=O)N(CC)CC)c1C	-100	–
COc1ccccc1C(=O)Nc1ccc2nc(N3CCC(C)CC3)cc(C)c2c1	-100	–
Cc1cccc(N2CCN(c3ncnc4c3nc3n4CCCCC3)CC2C)c1 (stereo not given)	–	5.85 µM (active)
O=C(NC1CCCCC1)/C(=C/c1ccc(Cl)cc1)NC(=O)c1ccccc1	-22.5	–
Cc1ccc(NC(=O)c2c(NC(=O)C(F)(F)F)sc3c2CCCCC3)cc1	-100	–
CC(C)Oc1cccc(C2CC(=O)Nc3cc4c(cc32)OCO4)c1 (stereo not given)	-9.58	–
Cc1ccc(C(=O)CC2(O)C(=O)N(Cc3ccccc3)c3ccccc32)c(C)c1 (stereo not given)	-100	–

SMILES	activity change, negative = inhibition [%]	Potency
Cc1ccc(NC(=O)CSc2nc(=O)cc(N)n2CCc2ccccc2)cc1	-100	–
CCS(=O)(=O)c1ncc(Cl)c(C(=O)N(Cc2ccccc2)c2ccc(OC)cc2)n1	–	2.93 µM (active)
Cc1cccc(Nc2ncc(NC(=O)c3cccc(F)c3)c(Nc3cccc(C)c3)n2)c1	-100	–
CC(C)CCNC(=O)C(=O)Nc1c2c(nn1-c1ccc(Cl)cc1)CSC2	–	18.5 µM (active)
COc1cc(OC)c(NC(=O)Nc2ccc3c(c2)N(C)C(=O)c2ccccc2S3)cc1Cl	–	13.1 µM (active)
Cc1ccc(C)c(NC(=O)Nc2cc3c(cc2N2CCCCC2)n(C)c(=O)n3C)c1	-100	–
Cc1ccc(NC(=O)CSc2nc(-c3ccco3)cc(C(F)(F)F)n2)cc1C	-100	–
CCOc1ccccc1NC(=O)Cn1c(=O)n(CCC(=O)NCc2ccc3c(c2)OCO3)c(=O)c2ccccc21	-100	–
CCCCS(=O)(=O)c1oc(-c2cccs2)nc1S(=O)(=O)c1ccc(F)cc1	–	3.29 µM (active)
CN(C)c1ccc(-c2nc3ccccn3c2Nc2ccc3c(c2)OCCO3)cc1	-100	–
Cc1ccc(-c2nnc(C3CCN(S(=O)(=O)c4ccc(C)c(C)c4)CC3)o2)cc1	-100	–
COc1cccc(C2CC(=O)Nc3cc4c(cc32)OCCO4)c1OC (stereo not given)	-100	–
COc1ccc(NC(=O)c2c(NC(=O)COc3ccccc3)sc3c2CCC(C)C3)cc1 (stereo not given)	-100	–
Cc1ccc([C@H]2Nc3ccc(S(=O)(=O)Nc4cccc(Cl)c4C)cc3[C@H]3C=CC[C@H]32)cc1	-100	–
CCOc1ccc(NC(=O)CN2C(=O)C(c3ccc(Cl)cc3)=NC2(C)C)cc1	-100	–
CC1=Nc2cc(C(=O)NC3CCCC3)ccc2Sc2ccc(Br)cc21	-100	–
COCCCNC(=O)c1ccc(CSc2nc3cccnc3n2Cc2ccc(OC)cc2)cc1	-100	–
CCC1CCc2nc3sc(C(=O)Nc4ccc(C)cc4)c(N)c3cc2C1 (stereo not given)	-100	–
COc1ccc(N2CCN(C(=O)C3CCCN(S(=O)(=O)c4ccc5c(c4)CCCN5C(C)=O)C3)CC2)cc1 (stereo not given)	-100	–
CCOc1ccc(CC(=O)NC2CC(=O)N(c3ccc4c(c3)OCCO4)C2)cc1 (stereo not given)	-100	–
